In PubChem BioAssay (Tox21):
Records with an inconclusive call do not appear. Active and inactive are the calls of the source. Unless noted, the call rests on the fitted dose curve; in most records, active means well fitted curve in the direction sought with a large enough effect in the repeat runs; inconclusive means weak or mixed curves; inactive means no such curve, though single readings can be large; an effect the other way counts as inactive or inconclusive.

Legend:
[1] = qHTS assay to identify small molecule agonists of the androgen receptor (AR) signaling pathway in the presence of an antagonist - cell viability counter screen (AID 1259379); further: nearly all actives have a fitted effect of over 25% in size; further: potency means the concentration at half of the fitted maximal effect;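 on activity change, negative = cytotoxicity: MDA-kb2 human breast cancer cells carrying an MMTV luciferase reporter; series mostly up to about 92 µM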
Method in brief: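 Seed MDA-kb2 at 3,000 cells/well; incubate 5 hr, 37C, 0% CO2. Add nilutamide to 3.0uM final, then pin compounds at 15 concentrations. Incubate 16 hr. Add CellTiter-Fluor at 15 hr, read fluorescence after 1 hr.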

[2] = qHTS assay to identify small molecule agonists of the estrogen receptor beta (ER-beta) signaling pathway - cell viability counter screen (AID 1259380); further: nearly all actives have a fitted effect of over 30% in size; further: potency means the concentration at half of the fitted maximal effect
Method in brief: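 CellTiter-Glo read, 30 min RT, same wells as bla assay; cells ER-beta-UAS-bla HEK293T; 16 hr compound, 37C; medium 2% charcoal-stripped FBS.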

[3] = biological target: Androgen receptor (Homo sapiens) (UniProt P10275); assay: qHTS assay to identify small molecule agonists of the androgen receptor (AR) signaling pathway in the presence of an antagonist (AID 1259381; calls by dose curve; further: nearly all actives have a fitted effect of over 15% in size)
Method in brief: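 Test compounds at 15 concentrations were incubated for 16hr with MDA-kb2 reporter cells in presence of 3.0uM nilutamide (final). Signal: ONE-Glo luciferase luminescence.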

[4] = qHTS assay to identify small molecule antagonists of the estrogen receptor beta (ER-beta) signaling pathway - cell viability counter screen (AID 1259382);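 further: HEK293T cells carrying ER-beta-UAS-bla reporter stimulated with estradiol; series mostly up to about 92 µM; nearly all actives have a fitted effect of over 55% in size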
Method in brief: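 In this multiplexed counter screen, cells were seeded at 2,000 per well in medium with 2% charcoal-stripped FBS and incubated 6 hr before compound and 1nM final E2 were added. Sixteen hours later, ATP-based luminescence reported viability.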

[5] = biological target: Estrogen receptor (Homo sapiens) (UniProt P03372); assay: qHTS assay to identify small molecule agonists of the estrogen receptor alpha (ER-alpha) signaling pathway in the presence of an antagonist (AID 1259383; calls by dose curve; further: top concentration of the series differs between compounds; nearly all actives have a fitted effect of over 15% in size)
Method in brief: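 Stably transfected VM7Luc4E2 reporter cells, kept 5 days in charcoal-stripped serum, received ICI-182,780 at 10.0nM final before compound addition. Following 22hr incubation at 37C and 5% CO2, luciferase signal was read by luminescence.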

[6] = qHTS assay to identify small molecule agonists of the estrogen receptor alpha (ER-alpha) signaling pathway in the presence of an antagonist - cell viability counter screen (AID 1259386);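 further: series mostly up to about 92 µM; cells exposed to compounds for 22 h at 37 °C before the viability read; nearly all actives have a fitted effect of over 30% in size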
Method in brief: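 Viability counter screen using VM7Luc4E2 (full-length ER-alpha, four ERE-luciferase). The cells were treated with compounds alongside ICI-182,780 10.0nM for 22hr, and live-cell protease fluorescence was quantified with CellTiter-Fluor.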

[7] = biological target: Progesterone receptor (Homo sapiens) (UniProt P06401); assay: qHTS assay to identify small molecule agonists of the progesterone receptor (PR) signaling pathway (AID 1346784; calls by dose curve; further: nearly all actives have a fitted effect of over 30% in size)
Method in brief: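 Agonist qHTS: compounds pinned onto 3,000 PR-UAS-bla HEK 293T cells per well in charcoal-stripped serum medium, 16hr at 37C, then beta-lactamase activity measured by LiveBLAzer FRET fluorescence after 2 hours at room temperature.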

[8] = qHTS assay to identify small molecule agonists or antagonists of the thyroid stimulating hormone receptor (TSHR) signaling pathway - wild type cell line counter screen (AID 1259384; calls by dose curve)
Method in brief: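 Wild-type HEK293 cells were plated 18 h at 37 C/5% CO2, pin-dosed with compound plus Ro20-1724 medium, held 30 min at room temperature, then given cAMP-d2 and anti-cAMP-cryptate; fluorescence was read after 1 h. Fifteen concentrations, triplicate.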

[9] = biological target: Thyrotropin receptor (Homo sapiens) (UniProt P16473); assay: qHTS assay to identify small molecule antagonists of the thyroid stimulating hormone receptor (TSHR) signaling pathway (AID 1259385; calls by dose curve; further: nearly all actives have a fitted effect of over 20% in size)
Method in brief: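 TSHR-HEK293 cells were plated and held 18 h at 37C/5% CO2, then given compound plus Ro20-1724 and stimulated with TSH at 1.5 ng/mL final. After 30 min at room temperature, cAMP was detected with cAMP-d2/anti-cAMP-cryptate (1 h) by fluorescence.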

[10] = biological target: Progesterone receptor (Homo sapiens) (UniProt P06401); assay: qHTS assay to identify small molecule antagonists of the progesterone receptor (PR) signaling pathway (AID 1346795; active means well fitted inhibition curve with a large enough effect in the signal ratio in the repeat runs, not every such curve was filed as active; the % refers to the signal ratio)
Method in brief: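 Antagonist mode with agonist R5020 at 1 nM final and 16 hr incubation at 37C. Reporter was beta-lactamase driven by UAS in HEK293T (PR-UAS-bla), 2% charcoal-stripped serum; signal from LiveBLAzer FRET substrate, 2 hr at room temperature.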
On the % scale 0 is the no-effect control and ±100 the full control effect.

Progesterone receptor (Homo sapiens), sequence (P06401 whole entry, looked up): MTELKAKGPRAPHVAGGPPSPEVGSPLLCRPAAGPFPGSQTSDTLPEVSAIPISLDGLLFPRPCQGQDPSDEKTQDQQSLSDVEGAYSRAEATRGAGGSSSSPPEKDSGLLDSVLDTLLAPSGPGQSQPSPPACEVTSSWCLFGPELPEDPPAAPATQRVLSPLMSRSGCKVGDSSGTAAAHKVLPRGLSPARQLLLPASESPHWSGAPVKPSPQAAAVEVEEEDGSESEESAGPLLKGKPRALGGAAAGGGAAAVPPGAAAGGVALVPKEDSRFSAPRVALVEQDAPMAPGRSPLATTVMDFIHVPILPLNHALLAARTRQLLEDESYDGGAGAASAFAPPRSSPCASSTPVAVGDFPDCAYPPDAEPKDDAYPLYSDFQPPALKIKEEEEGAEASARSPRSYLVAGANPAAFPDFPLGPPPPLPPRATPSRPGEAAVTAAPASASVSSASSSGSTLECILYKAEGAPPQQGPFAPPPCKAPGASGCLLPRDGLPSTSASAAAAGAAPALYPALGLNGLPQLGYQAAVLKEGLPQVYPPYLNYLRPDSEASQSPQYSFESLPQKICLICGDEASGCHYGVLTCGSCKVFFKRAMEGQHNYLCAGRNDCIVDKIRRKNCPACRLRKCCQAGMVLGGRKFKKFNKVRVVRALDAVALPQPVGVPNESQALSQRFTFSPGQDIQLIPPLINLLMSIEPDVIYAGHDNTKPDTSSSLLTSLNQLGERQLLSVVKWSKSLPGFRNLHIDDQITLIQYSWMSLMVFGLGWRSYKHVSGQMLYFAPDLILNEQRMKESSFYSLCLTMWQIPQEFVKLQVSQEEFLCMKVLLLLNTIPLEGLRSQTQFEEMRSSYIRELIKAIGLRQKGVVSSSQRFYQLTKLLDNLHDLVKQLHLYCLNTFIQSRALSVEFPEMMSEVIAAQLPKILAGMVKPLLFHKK
Androgen receptor (Homo sapiens), sequence (P10275 whole entry, looked up): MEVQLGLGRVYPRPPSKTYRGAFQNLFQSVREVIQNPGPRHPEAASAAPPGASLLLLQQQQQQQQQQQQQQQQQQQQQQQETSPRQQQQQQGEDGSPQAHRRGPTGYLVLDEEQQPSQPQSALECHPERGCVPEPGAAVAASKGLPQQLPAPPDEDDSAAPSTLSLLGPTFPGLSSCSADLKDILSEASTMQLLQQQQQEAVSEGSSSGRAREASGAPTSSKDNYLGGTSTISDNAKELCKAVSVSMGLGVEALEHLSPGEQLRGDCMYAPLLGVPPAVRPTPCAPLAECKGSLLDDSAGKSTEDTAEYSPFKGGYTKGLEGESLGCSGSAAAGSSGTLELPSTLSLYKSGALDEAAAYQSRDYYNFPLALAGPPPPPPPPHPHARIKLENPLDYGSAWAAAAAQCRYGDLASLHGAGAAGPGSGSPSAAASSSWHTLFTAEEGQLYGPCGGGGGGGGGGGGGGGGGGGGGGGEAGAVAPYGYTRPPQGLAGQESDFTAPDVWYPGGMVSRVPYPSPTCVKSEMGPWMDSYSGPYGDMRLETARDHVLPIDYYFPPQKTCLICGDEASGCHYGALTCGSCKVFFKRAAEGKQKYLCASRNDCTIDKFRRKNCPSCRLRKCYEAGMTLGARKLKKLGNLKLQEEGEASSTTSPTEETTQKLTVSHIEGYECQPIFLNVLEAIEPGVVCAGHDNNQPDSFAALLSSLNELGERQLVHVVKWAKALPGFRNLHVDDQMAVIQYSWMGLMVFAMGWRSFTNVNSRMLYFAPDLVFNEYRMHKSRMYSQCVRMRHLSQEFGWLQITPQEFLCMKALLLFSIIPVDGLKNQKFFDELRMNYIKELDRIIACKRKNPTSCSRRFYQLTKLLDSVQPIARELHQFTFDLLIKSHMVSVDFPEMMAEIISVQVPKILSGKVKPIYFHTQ
Estrogen receptor (Homo sapiens), sequence (P03372 whole entry, looked up): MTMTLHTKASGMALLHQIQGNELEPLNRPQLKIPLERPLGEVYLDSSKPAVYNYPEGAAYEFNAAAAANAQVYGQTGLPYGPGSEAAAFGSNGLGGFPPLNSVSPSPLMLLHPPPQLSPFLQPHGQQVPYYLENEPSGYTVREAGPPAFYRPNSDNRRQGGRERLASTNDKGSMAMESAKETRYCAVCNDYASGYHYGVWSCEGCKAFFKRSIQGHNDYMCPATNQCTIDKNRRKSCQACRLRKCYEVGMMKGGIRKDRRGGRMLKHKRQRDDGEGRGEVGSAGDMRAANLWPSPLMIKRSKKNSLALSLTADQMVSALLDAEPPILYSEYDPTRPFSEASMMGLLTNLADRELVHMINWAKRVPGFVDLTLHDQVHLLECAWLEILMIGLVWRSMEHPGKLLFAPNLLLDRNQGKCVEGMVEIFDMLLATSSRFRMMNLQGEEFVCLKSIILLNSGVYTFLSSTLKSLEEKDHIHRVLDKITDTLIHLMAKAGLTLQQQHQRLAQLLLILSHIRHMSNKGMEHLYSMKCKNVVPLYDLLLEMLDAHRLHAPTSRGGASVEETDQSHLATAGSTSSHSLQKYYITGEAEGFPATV
Thyrotropin receptor (Homo sapiens), sequence (P16473 whole entry, looked up): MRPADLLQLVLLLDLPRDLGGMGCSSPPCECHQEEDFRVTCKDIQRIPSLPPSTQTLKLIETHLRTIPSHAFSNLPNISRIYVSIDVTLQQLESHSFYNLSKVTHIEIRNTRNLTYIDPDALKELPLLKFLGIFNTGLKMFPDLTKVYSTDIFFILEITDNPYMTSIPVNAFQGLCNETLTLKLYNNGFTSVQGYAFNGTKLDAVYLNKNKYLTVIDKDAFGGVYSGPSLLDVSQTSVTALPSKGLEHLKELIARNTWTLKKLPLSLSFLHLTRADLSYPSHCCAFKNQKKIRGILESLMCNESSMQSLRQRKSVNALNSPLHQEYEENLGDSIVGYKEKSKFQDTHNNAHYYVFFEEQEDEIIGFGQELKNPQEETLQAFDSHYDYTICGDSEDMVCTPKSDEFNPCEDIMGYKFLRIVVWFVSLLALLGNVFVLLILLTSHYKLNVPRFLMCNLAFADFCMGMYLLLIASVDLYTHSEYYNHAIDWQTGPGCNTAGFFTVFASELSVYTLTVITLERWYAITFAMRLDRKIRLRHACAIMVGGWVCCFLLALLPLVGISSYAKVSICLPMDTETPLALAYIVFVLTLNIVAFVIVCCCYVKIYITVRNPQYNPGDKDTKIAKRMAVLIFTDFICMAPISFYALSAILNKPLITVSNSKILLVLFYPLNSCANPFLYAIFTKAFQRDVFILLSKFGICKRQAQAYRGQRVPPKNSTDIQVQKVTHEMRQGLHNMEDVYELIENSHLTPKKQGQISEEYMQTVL

Cc1cccc2c1ccc1ccccc12
inactive: Potency [1] | Potency [2] | Potency [3] | Potency [4] | Potency [5] | Potency [6] | outcome [7]

Nc1cc([N+](=O)[O-])ccc1Cl
inactive: Potency [1] | Potency [2] | Potency [3] | Potency [4] | Potency [8] | Potency [6] | outcome [7]

O=C(O)C[C@H](O)C[C@H](O)/C=C/c1c(C2CC2)nc2ccccc2c1-c1ccc(F)cc1
inactive: activity change, negative = cytotoxicity [1] 0.182% [at 19 µM] | activation [3] -0.267% [at 19 µM] | activation [5] -0.342% [at 19 µM] | cAMP activity change [8] -3.96% [at 18.9 µM, hits give high values] | activity change, negative = cytotoxicity [6] 8.43% [at 19 µM] | activation [7] -0.575% [at 19 µM]
active: Potency [2] 3.26 µM

Cn1ccnc1
inactive: Potency [1] | Potency [2] | Potency [4] | Potency [5] | Potency [8] | Potency [9] | Potency [6] | outcome [7] | Potency [10]

O=C(Nc1ccc([N+](=O)[O-])cc1)Nc1ccc([N+](=O)[O-])cc1 (tested in a mixture with another compound)
inactive: Potency [1] | Potency [8] | outcome [7]
active: Potency [2] 0.596 µM

CCCCCCCCCCCC(=O)Cl
inactive: Potency [1] | Potency [5] | Potency [8] | Potency [6] | outcome [7] | Potency [10]
active: Potency [2] 34.4 µM

O=C(O)CN(CCCN(CC(=O)O)CC(=O)O)CC(=O)O
inactive: activity change, negative = cytotoxicity [1] -2.17% [at 19 µM] | activity change, negative = cytotoxicity [2] -20.5% [at 19 µM] | activation [3] 1.23% [at 19 µM] | activation [5] -0.204% [at 19 µM] | cAMP activity change [8] 0.161% [at 18.9 µM, hits give high values] | activity change, negative = inhibition [9] 1.63% [at 19 µM] | activity change, negative = cytotoxicity [6] -13.1% [at 19 µM] | activation [7] 8.3% [at 19 µM] | activity change, negative = inhibition [10] -17.6% [at 18.9 µM]

NCc1ccco1
inactive: Potency [1] | Potency [2] | Potency [4] | Potency [8] | Potency [9] | Potency [6] | outcome [7] | Potency [10]

C=Cc1ccncc1
inactive: Potency [1] | Potency [2] | Potency [3] | Potency [4] | Potency [8] | Potency [6] | outcome [7] | Potency [10]

CCCC(C)C=O (centres undefined)
inactive: Potency [1] | Potency [2] | Potency [4] | Potency [5] | Potency [9] | Potency [6] | outcome [7] | Potency [10]

CCSCC
inactive: Potency [1] | Potency [2] | Potency [4] | Potency [5] | Potency [6]

CCN(CC)c1ccc2c(c1)Oc1cc(N(CC)CC)ccc1C21OC(=O)c2ccccc21
active: Potency [1] 7.5 µM | Potency [2] 10.6 µM
inactive: Potency [3] | Potency [5] | outcome [7] | Potency [10]

CC(=O)CC(N)=O
inactive: Potency [1] | Potency [2] | Potency [4] | Potency [5] | Potency [6] | outcome [7] | Potency [10]

CCCCCCCCCCCCS(=O)(=O)Cl
inactive: activity change, negative = cytotoxicity [1] 2.74% [at 19 µM] | activation [3] 1.48% [at 19 µM] | cAMP activity change [8] 2.12% [at 18.9 µM, hits give high values] | activity change, negative = cytotoxicity [6] -0.178% [at 19 µM] | activation [7] -0.481% [at 19 µM] | activity change, negative = inhibition [10] -1.09% [at 18.9 µM]
active: Potency [2] 14.6 µM
